Compound activity (PubChem BioAssay)
Most compounds without a hit are left out; they make up all but 4% or so of the library.
TRHR agonist – TRH receptor (human) agonism; P34981; TRHR cells, calcium flux fluo-8, FDSS agonist mode; activation, % at 2 µM; 360,000 compounds, 0.18% hits; further: 0% is about no effect
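Fluo-8-loaded TRHR cells; 10 s baseline, compound added, kinetic Ca2+ fluorescence read 1/s, agonist mode.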
TRHR PAM – TRH receptor (human) allosteric enhancement. 360,000 compounds, 0.66% hits. enhancement, % at 2 µM. TRHR cells, fluo-8 calcium fluorescence, EC20 TRH enhancement. P34981; in the data active means enhancement above about 30%; further: 0% is about no effect
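Enhancer read-out: after compound pinning and an initial kinetic agonist-mode read, an EC20 of TRH (10 nM final) was injected and fluo-8 calcium signal (Ex 480/Em 530) followed at 1 s/cycle for 100 cycles in TRHR-expressing cells.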
D1 antag – blocks dopamine activation of the human D1 receptor. P21728. 360,000 compounds, 3.2% hits. activity change, negative = inhibition, % at 10 µM. HEK293 TREx D1 cells, calcium flux, dopamine EC80; active compounds read low. AID 504652; in the data active means activity change below about -30%; further: on the % scale 0 is the no-effect control and ±100 the full control effect
Target sequence (P21728 whole entry, looked up): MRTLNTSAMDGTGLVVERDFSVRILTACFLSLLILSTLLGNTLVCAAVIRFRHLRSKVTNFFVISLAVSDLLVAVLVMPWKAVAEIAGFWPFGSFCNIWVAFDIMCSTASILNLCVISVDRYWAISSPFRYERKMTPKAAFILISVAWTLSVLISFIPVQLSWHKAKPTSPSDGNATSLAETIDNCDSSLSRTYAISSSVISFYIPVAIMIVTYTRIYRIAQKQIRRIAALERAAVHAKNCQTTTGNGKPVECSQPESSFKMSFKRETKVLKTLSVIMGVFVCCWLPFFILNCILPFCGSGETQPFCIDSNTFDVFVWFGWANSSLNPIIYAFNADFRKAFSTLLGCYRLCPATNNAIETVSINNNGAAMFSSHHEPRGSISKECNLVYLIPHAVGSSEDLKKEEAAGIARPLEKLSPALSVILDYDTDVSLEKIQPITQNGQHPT
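Kinetic fluorescence of a calcium dye serves as the read-out. D1-expressing Hek293 Trex cells, induced overnight at 30 C, are exposed to compound for 180 s before an EC80 dopamine addition, then read 180 s further.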
GRP78 ERSR act – ER stress response induction in glioma; U87-MG GRP78 promoter luciferase reporter, 16 h; Potency, µM, inactives show at the top dose activation, most hits filed as activators; 420,000 compounds, 0.02% hits; AID 602332; active means well fitted activation curve with a large enough effect; further: potency means the concentration at half of the fitted maximal effect; series mostly up to about 76 µM; % of control where 0% means no effect; nearly all actives have a fitted effect of over 35% in size
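Stably transfected U87-MG glioma cells carrying a GRP78-based luciferase sensor; 16 h compound incubation. Luminescence end-point read 10 min after Bright-Glo addition at room temperature.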
D1 ag – agonists of human D1 dopamine receptor | P21728 | HEK293 T-REx D1 cells, calcium flux, agonist mode | activation, % at 2 µM | 360,000 compounds, 1% hits | AID 504660; further: 0% is about no effect
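Agonism was scored from calcium flux recorded over 180 s (1 read/s) after pintool compound addition, following a 10-cycle baseline. Cells were inducible force-coupled HEK293 TREx D1, plated overnight at 30 C and loaded with no-wash calcium dye.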
D1 PAM – human D1 dopamine receptor positive modulation. P21728. HEK293 TREx D1 cells, calcium flux, dopamine EC20 potentiation. potentiation, % at 10 µM. 360,000 compounds, 0.036% hits; in the data active means potentiation above about 30%; further: 0% is about no effect
Numbers without * were called inactive; / = not tested or not shown; ! = not confirmed by another sample. Unless noted, no stated cut-off is given here; in the data, active means activation above about 30%; inactive means the rest.

SMILES	TRHR agonist	TRHR PAM	D1 antag	GRP78 ERSR act	D1 ag	D1 PAM
CC1CCN(C(=O)c2ccc(NC(=O)CC3SC(N4CCCC4)=NC3=O)cc2)CC1 (configuration not stated)	1	4	-12	2%	3	-1
Cc1ccccc1CCNC(=O)c1ccc2c(c1)c(C)c(C)n2C	0	2	-20	0%	3	-3
Cc1ccc(C(=O)NC2CCC(C)CC2)s1 (configuration not stated)	0	-7	-1	-7%	1	-5
COC(=O)Cn1cc(/C=N/NC(=O)c2ccc(C#N)cc2F)c2ccccc21	0	-5	-39*	-3%	5	2
CNS(=O)(=O)c1ccc(Oc2ccc(S(=O)(=O)NC)cc2)cc1	1	-3	-44*	-5%	8	-6
CC(C)(C)n1nnnc1C(c1cccnc1)N1CCN(c2ccccn2)CC1 (configuration not stated)	2	2	-60*	-3%	31*	-3
CCC(NC(=O)c1ccc2nc(Cc3ccc(OC)cc3)oc2c1)c1ccncc1 (configuration not stated)	1	-3	-41*	-4%	21	-8
Cc1ccc2c(n1)sc1c(-c3ccc(Br)cc3)c(C#N)c(N)nc12	0	0	-31*	-1%	2	-10
Cc1csc(=N)n1CC(=O)N1CCc2ccccc21	0	-24	-32*	-1%	4	-6
CC1=C(C#N)c2nc(N)c(C#N)c(C)c2/C1=C\c1ccc(C)cc1	-1	6	-8	/	3	-5
O=C(OCc1ccccc1)C1CCCN1C(=O)c1cccs1 (configuration not stated)	-1	39*	-15	-2%	0	-4
COc1ccc2oc(C(=O)OCC(=O)Nc3ccc(NC(C)=O)cc3)c(C)c2c1	1	38*	11	-1%	2	4
CC(=O)Nc1ccc(NC(=O)C2CCN(c3c(NC(C)=O)c(C)nn3-c3ccccc3)CC2)cc1	0	-3	-36*	4%	3	-1
CCOc1ccc(CNC(=O)CCSCc2ccccc2F)cc1OC	-1	-1	-4	-2%	1	-1
Cc1ccc(-n2ncc(C(=O)NCc3ccco3)c2C2CCN(C(=O)OC(C)(C)C)CC2)cc1C	1	-8	11	-3%	3	-2
O=C(O)C1C2CC2CN1C(=O)c1ccc(Cl)cc1 (configuration not stated)	0	-6	-5	-2%	4	-2
Cc1cccc(C(=O)Nc2cccc(OCc3cc(=O)n4ccccc4n3)c2)c1	0	0	-71*	-2%	-1	-6
COc1cccc2sc3ccc(NCc4ccc5c(c4)OCO5)cc3c(=O)c12	13	1	0	-1%	31*	3
O=c1cc(-c2ccccc2)[nH]n1-c1nc2ccccc2s1	0	-22	-36*	-1%	0	-8
COC(=O)C1CCN(CC(=O)N(C)c2c(N)n(Cc3ccccc3)c(=O)[nH]c2=O)CC1	0	-2	-36*	-6%	0	-5
Cc1ccc(Cl)cc1NC(=O)CSc1nc2c(c(=O)[nH]1)CN(Cc1ccccc1)CC2	0	-1	-81*	-3%	10	-3
COc1ccc(OC)c(/C=C(\C#N)c2nc(-c3ccc(F)cc3)cs2)c1	7	8	15	0%	42*	-5
COc1ccc(CN2CCN(c3ccccc3OC)CC2)c(OC)c1	0	-3	-46*	-4%	4	4
O=S(=O)(c1ccc2ccccc2c1)N1CCN(Cc2ccccn2)CC1	0	11	5	0%	51*	-1
COc1ccc(CNc2ncc(-c3ccc(F)cc3)n2C)c2ccccc12	0	2	-36*	-14%	12	-11
SMILES	TRHR agonist	TRHR PAM	D1 antag	GRP78 ERSR act	D1 ag	D1 PAM
CCCn1c(O)c(N=NC(=O)CNC(=O)c2cccnc2)c2ccccc21	-1	-3	4	-1%	1	-3
CC(C)(C)NC(=O)c1cccc(NC(=O)CSc2ccc(Cl)cc2)c1	0	-5	-59*	0%	10	-11
CC(C)S(=O)(=O)C1=NSC2=NC(=O)/C(=C\c3ccc(-c4ccccc4)o3)C(=N)N21	4	-7	-16	-1%	12	0
C=CCC(=O)N1CCCC(C(=O)c2ccc(Cl)cc2)C1 (configuration not stated)	0	17	-2	-1%	1	-2
COc1ccc(Cc2nc3ccc(C(=O)N(C)CCCN4CCOCC4)cc3o2)cc1	0	-2	-49*	-1%	4	-3
CNCC(=O)c1c[nH]c2ccccc12	/	/	/	-3%	/	/
CCCCn1cnc2sc(-c3ccccc3)cc2c1=O	1	-14	-12	0%	4	0
CCCS(=O)(=O)N1CCCC(C(=O)NCCc2ccccc2)C1 (configuration not stated)	1	-12	3	-1%	2	3
Cc1ccc(NCc2ccc(O)c3ncccc23)cc1C	0	-3	-13	0%	3	-4
CCOc1ccc(-n2ccnc2)nn1	0	3	9	-2%	0	-4
Brc1ccc(-c2csc(N3CCCCCC3)n2)cc1	1	7	-3	3%	2	2
O=C(NCc1ccccc1Cl)c1ccc(CS(=O)(=O)c2ccc(Br)cc2)o1	0	40*	3	-3%	46*	-3
O=C(c1cccc(OC2CCN(Cc3ccc(F)cc3Cl)CC2)c1)N1CCCC1	0	-2	-33*	-6%	6	-7
Cc1ccccc1N1CCN(Cc2ccc(Br)o2)CC1	0	-5	-3	0%	4	-10
Oc1ccc(C=NC2CCCCC2)cc1	0	7	-35*	-4%	1	-8
C=CCn1c(C(CC)CC(C)(C)O)n[nH]c1=S (configuration not stated)	0	2	10	-4%	10	6
